Activity calls are given as the source filed them.
assay: small-molecule microarray binders of probe aXIP, primary screen, biochemical, NeuroSMM set, 635/667 nm fluorescence (AID 1119); settings: higher = more signal, called active from +8 up or from −8 down;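 also: probe is the protein aXip251-270 applied at 1 µg/mL to compound-printed slides; binding of probe to printed compounds measured as 667 nm fluorescence plus signal to noise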

| Compound | composite Z-score |
| --- | --- |
| C=CC[C@]1(C(=O)NCc2ccccc2)N=C(c2ccc(OCCCO)cc2)O[C@H]1c1ccccc1CN=[N+]=[N-] | -0.451 (inactive) |
| C=C(CCCC)C(=O)CC[C@@H](OC(C)=O)c1ccc(CO)o1 | -0.666 (inactive) |
| COc1ccc(C(=O)Nc2cccc(CN3C(=O)[C@]4(O[C@H](CCn5cc(CCO)nn5)[C@@H]([Si](C)(C)c5ccc(OC)cc5)[C@@H]4C)c4ccccc43)c2)cc1 | 0.165 (inactive) |
| COC(=O)c1c(CC[C@@H](CO)NC(=O)N[C@@H](Cc2ccccc2)Cn2cc(-c3ccccn3)nn2)oc(C(=O)N2CCOCC2)c1C(=O)OC | 0.255 (inactive) |
| C=CCN1C(=O)[C@]2(O[C@H](CCO)[C@@H]([Si](C)(C)c3ccc(OC)cc3)[C@@H]2C)c2cc(N(C=O)c3ccccc3)ccc21 | 0.111 (inactive) |
| [N-]=[N+]=Nc1ccccc1[C@H]1OC(c2ccc(OCCCO)cc2)=N[C@@]1(CCS(=O)(=O)c1ccccc1)C(=O)NCc1ccccc1 | -0.0549 (inactive) |
| O=C1OCCC=C[C@H]2OC34C=CCN(CCN5CCOCC5)C(=O)[C@H]3N(CCCCCO)C(=O)[C@@H]4C12 (stereo not given in full) | -0.88 (inactive) |
| O=C1O[C@@H](c2ccccc2)[C@@H](c2ccccc2)N2[C@@H](c3ccc(OCCO)cc3)[C@]3(C(=O)Nc4ccc(C#CCCO)cc43)[C@@H](C(=O)NC[C@H](O)c3ccccc3)[C@H]12 | 1.23 (inactive) |
| CN1C(=O)C2C=CC(C(O)c3ccccc3)N(N3CCCCC3)C2C1=O (stereo not given) | -0.123 (inactive) |
| O=C1NC(=O)C2C1C=CC(C(O)c1ccc(I)cc1)N2Nc1ccc(Cl)cc1Cl (stereo not given) | -0.234 (inactive) |

assay: small-molecule binders of probe aNOTCH3, primary screen, biochemical, small-molecule microarray, 635/667 nm fluorescence (AID 1120); settings: higher = more signal;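 also: probe is a biotin-tagged antibody raised against NOTCH3 rather than NOTCH3 protein; score merges spot fluorescence near 667 nm with spot signal to noise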

| Compound | composite z-score |
| --- | --- |
| CN1C(=O)C2C=CC(C(O)c3ccc(F)cc3)N(N(c3ccccc3)c3ccccc3)C2C1=O (stereo not given) | 0.206 |
| Cc1ccc(S[C@]2(C(=O)O)CC(=O)N(Cc3ccccc3C(F)(F)F)[C@@H]2c2ccc(CO)cc2I)cc1 | -0.0716 |
| C[N+](C)(C)CCCC[C@@H]1NC(=O)[C@@H]2C[C@H](C(=O)NCCCCCN)[C@H](c3ccc(O)cc3)N2C1=O | 0.363 |
| COCCOC(=O)N1C(=O)[C@@]2(c3cc(C#CCCO)ccc31)[C@H](c1ccc(O)cc1)N1[C@H](c3ccccc3)[C@H](c3ccccc3)OC(=O)[C@H]1[C@@H]2C(=O)N1CCN(c2ncccn2)CC1 | 1.28 |
| O=C(CS)NCCCCCNC(=O)[C@@H]1C[C@@H]2C(=O)NCC(=O)N2[C@@H]1c1ccc(O)cc1 | -0.189 |
| O=C1C2C=CC(C(O)C=Cc3ccc([N+](=O)[O-])cc3)N(n3cnnc3)C2C(=O)N1Cc1ccccc1 (stereo not given) | 0.177 |
| C=C(/C(=C/C[C@H](OC(=O)c1ccncc1)c1ccc(OCCO)cc1)c1cc(C(=O)OC)ccc1OC)C(C)C | -0.0362 |
| CN(C)CCCC[C@@H]1NC(=O)[C@H]2C[C@@H](C(=O)NCCCCCN)[C@@H](c3cccc(OCCO)c3)N2C1=O | 0.313 |
| CCCNC(=O)[C@@H]1c2ccccc2C(=O)N(Cc2ccccc2OC)[C@H]1c1ccc(CO)cc1 | -0.0573 |
| Cc1ccc(S[C@]2(C(=O)O)CC(=O)N(C(C)C)[C@@H]2c2ccc(CO)cc2)cc1 | -0.139 |
| COCCCNC(=O)[C@@]1(CCS(=O)(=O)c2ccccc2)N=C(c2ccc(OCCCO)cc2)O[C@H]1c1ccccc1N=[N+]=[N-] | 0.307 |
| C=CC[C@@]1(C(=O)N2CCCCC2)N=C(c2ccc(OCCCO)cc2)O[C@@H]1c1ccccc1CN=[N+]=[N-] | 0.244 |
| C#CCN1[C@@H](Cc2ccc(O)cc2)C(=O)O[C@H](Cc2ccccc2)[C@@H]1/C=C/C1CC1 | 0.14 |
| OCC1C=C(/C=C/c2ccccc2)CN1Cc1ccccc1Br (stereo not given) | 0.0694 |
| COc1ccc(C(=O)Nc2ccc(CN3C(=O)[C@]4(O[C@H](CC(=O)N5CCC[C@H]5CO)[C@@H]([Si](C)(C)c5ccc(OC)cc5)[C@@H]4C)c4ccccc43)cc2)cc1 | 0.218 |
| CO[C@H]1O[C@H](CO)[C@@H](OC(=O)Nc2ccccc2-c2ccccc2)[C@H](OC(=O)Nc2ccccc2-c2ccccc2)[C@@H]1OC(=O)Nc1ccccc1-c1ccccc1 | 0.0904 |
| O=C1C[C@@](C(=O)NCc2ccccc2)(c2ccc([N+](=O)[O-])cc2)[C@@H](c2ccc(CO)cc2)N1CC12CC3CC(CC(C3)C1)C2 | -0.128 |
| C=C(CCCC)/C(=C/C[C@H](OC(C)=O)c1ccc(OCCO)cc1)c1cnc2ccccc2c1 | 0.116 |

| Compound | composite z-score |
| --- | --- |
| COC(=O)[C@]1(Cc2ccccc2)N=C(c2ccc(OCCCO)cc2)O[C@@H]1c1ccccc1N=[N+]=[N-] | -0.0391 |
| COC(=O)C(CC#Cc1ccc2c(c1)[C@]1(C(=O)N2)[C@H](c2ccc(O)cc2)N2[C@H](c3ccccc3)[C@H](c3ccccc3)OC(=O)[C@H]2[C@@H]1C(=O)N1CCN(c2ncccn2)CC1)C(=O)OC | 0.166 |
| CO[C@H]1O[C@H](CO)[C@@H](OC(=O)Nc2ccc(Br)cc2)[C@@H]2OC(=O)[C@H](Cc3cccc(Br)c3)C/C=C/C[C@@H](Cc3cccc(Br)c3)C(=O)O[C@@H]12 | -0.0622 |
| COCCOC(=O)N1C(=O)[C@@]2(c3cc(C#CC4(O)CCCCCC4)ccc31)[C@H](c1ccccc1OCCO)N1[C@H](c3ccccc3)[C@H](c3ccccc3)OC(=O)[C@H]1[C@@H]2C(=O)N1CCc2cc(OC)c(OC)cc2C1 | 0.0039 |
| [N-]=[N+]=NCc1ccccc1[C@H]1OC(c2ccc(OCCCO)cc2)=N[C@@]1(Cc1ccccc1)C(=O)N1CCCCC1 | 0.234 |
| COCCOC(=O)N1C(=O)[C@@]2(c3cc(C#CC4=CCCCC4)ccc31)[C@H](c1ccc(OCCO)cc1)N1[C@H](c3ccccc3)[C@H](c3ccccc3)OC(=O)[C@H]1[C@@H]2C(=O)N1CCc2cc(OC)c(OC)cc2C1 | 0.206 |
| COCC(=C=CC[C@H](O)c1cccc(OCCO)c1)CCO | -0.0311 |
| C=CC[C@]1(C(=O)NCc2ccccc2)N=C(c2ccc(OCCCO)cc2)O[C@H]1c1ccccc1CN=[N+]=[N-] | 0.367 |
| C=C(CCCC)C(=O)CC[C@@H](OC(C)=O)c1ccc(CO)o1 | -0.0581 |
| COc1ccc(C(=O)Nc2cccc(CN3C(=O)[C@]4(O[C@H](CCn5cc(CCO)nn5)[C@@H]([Si](C)(C)c5ccc(OC)cc5)[C@@H]4C)c4ccccc43)c2)cc1 | 0.0066 |
| COC(=O)c1c(CC[C@@H](CO)NC(=O)N[C@@H](Cc2ccccc2)Cn2cc(-c3ccccn3)nn2)oc(C(=O)N2CCOCC2)c1C(=O)OC | 0.0562 |
| C=CCN1C(=O)[C@]2(O[C@H](CCO)[C@@H]([Si](C)(C)c3ccc(OC)cc3)[C@@H]2C)c2cc(N(C=O)c3ccccc3)ccc21 | -0.0967 |
| [N-]=[N+]=Nc1ccccc1[C@H]1OC(c2ccc(OCCCO)cc2)=N[C@@]1(CCS(=O)(=O)c1ccccc1)C(=O)NCc1ccccc1 | 0.318 |
| O=C1OCCC=C[C@H]2OC34C=CCN(CCN5CCOCC5)C(=O)[C@H]3N(CCCCCO)C(=O)[C@@H]4C12 (stereo not given in full) | -0.152 |
| O=C1O[C@@H](c2ccccc2)[C@@H](c2ccccc2)N2[C@@H](c3ccc(OCCO)cc3)[C@]3(C(=O)Nc4ccc(C#CCCO)cc43)[C@@H](C(=O)NC[C@H](O)c3ccccc3)[C@H]12 | 0.138 |
| CN1C(=O)C2C=CC(C(O)c3ccccc3)N(N3CCCCC3)C2C1=O (stereo not given) | 0.237 |
| O=C1NC(=O)C2C1C=CC(C(O)c1ccc(I)cc1)N2Nc1ccc(Cl)cc1Cl (stereo not given) | 0.387 |
